The source of these data is paper PMC5540273 (PLoS ONE, 2017).

Each structure is given as a SMILES string.
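Also: KINOMEscan kinase panel screen.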

The first experiment has as its system T1, NIM1.
T1 construct: gene MGC42105
To be noted: concentration: 1 μM,replicates: in singlicate; n = 1.
Turning to `CCn1c(-c2nonc2N)nc2c(C#CC(C)(C)O)nc(OCCN)cc21.Cl.Cl` [GSK902056], the “%Inh” value was found to be 10%.

For `COc1ccc(C[C@@H](CN)NC(=O)c2cc(Br)c(-c3ccnc4[nH]ccc34)s2)cc1.Cl.Cl` [GSK1389063], the “%Inh” value is given as 13%.

For the compound `Cc1ccc2c(-c3ccncc3)c(-c3ccc(F)cc3)nn2c1.Cl` [GW461484], the “%Inh” value was determined as 13%.

`Cl.Cl.NC[C@H](Cc1ccc(C(F)(F)F)cc1)NC(=O)c1cc(Br)c(-c2ccnc3[nH]ccc23)s1` [GSK1487252]: the “%Inh” value was 4%.

Turning to `O=C(NCCCN1CCOC1=O)c1cnc(NCc2cc(Cl)ccc2Cl)nc1NC1CCCC1`, the “%Inh” value is reported as 2%.

On to `C=CC(=O)Nc1cc2c(Nc3ccc(F)c(Cl)c3)ncnc2cc1OCCCN1CCOCC1` [GW781483], for which the “%Inh” value is listed as 36%.

In the case of `NC(=O)c1cc(-c2ccccc2)cc2c(C3CCNCC3)c[nH]c12` [GSK301362], the “%Inh” value came to 15%.

`C[C@@H]1CCN(C(=O)CC#N)C[C@@H]1N(C)c1ncnc2[nH]ccc12`: the “%Inh” value stood at 7%.

For the compound `Cc1occc1-c1nc(N)c(OC[C@@H](N)Cc2c[nH]c3ccccc23)cc1-c1cc2c(C)n[nH]c2cn1` [GSK1660450], the “%Inh” value turned out to be 74%.

With `C[C@H]1Oc2cc(cnc2N)-c2c(nn(C)c2C#N)CN(C)C(=O)c2ccc(F)cc21`, the “%Inh” value came to 0%.

`CN(C)CC(O)COc1ccc(Nc2nccc(-c3cnn4nc(N5CCOCC5)ccc34)n2)cc1` (centres unmarked) [GW767488]: the “%Inh” value is 51%.

Turning to `CCN(CC)CCCCNc1ncc2cc(-c3c(Cl)cccc3Cl)c(NC(=O)NC(C)(C)C)nc2n1`, the “%Inh” value was 6%.

`Cl.Cl.NC[C@H](CC1CCCCC1)NC(=O)c1cc(Br)c(-c2ccnc3[nH]ccc23)s1` [GSK1581427]: the “%Inh” value amounted to 22%.

Take `CN(C)CCOc1ccc(-c2cc(-c3c[nH]nc3-c3ccccn3)ccn2)cc1` [GW835314]: the “%Inh” value is 10%.

For `CNC(=O)c1ccccc1Sc1ccc2c(/C=C/c3ccccn3)n[nH]c2c1`, the “%Inh” value is reported as 8%.

For `O=C(NCCNc1ccnc(NCc2ccc(F)cc2)n1)c1cc2ccccc2s1` [GSK1379944], the “%Inh” value was determined as 0%.

Consider `Cc1cc2cn[nH]c2cc1-c1cccc2c(N)c(C(N)=O)nnc12`, for which the “%Inh” value was found to be 27%.

Consider `CC(C)N1C(=O)Cc2cc(Nc3ncc(C(F)(F)F)c(NCc4cccc(S(C)(=O)=O)c4)n3)ccc21`, for which the “%Inh” value worked out at 51%.

For the compound `Cl.Oc1cc(-c2nc(-c3ccccc3)[nH]c2-c2ccncc2)ccc1Cl` [SB-386023], the “%Inh” value amounted to 0%.

As to `CC(C)Nc1cc(-c2ccc3c(N)n[nH]c3c2)nc(N)n1` [GSK2221681], the “%Inh” value is 0%.

For the compound `Cc1ccc(-n2nc(C(C)(C)C)cc2NC(=O)Nc2ccc(OCCN3CCOCC3)c3ccccc23)cc1` [GW839464], the “%Inh” value amounted to 0%.

On to `C[C@@H](Oc1cc(-c2cnn(C3CCNCC3)c2)cnc1N)c1c(Cl)ccc(F)c1Cl`, for which the “%Inh” value is 8%.

Turning to `Cc1n[nH]c2ccc(-c3cc(OC[C@@H](N)Cc4ccccc4)cnc3-c3ccoc3)cc12.O=C(O)C(F)(F)F.O=C(O)C(F)(F)F` [GSK507358], the “%Inh” value was 20%.

Turning to `CCN(CC)CCOc1ccc(Nc2ncc3cc(-c4c(Cl)cccc4Cl)c(=O)n(C)c3n2)cc1` [SB-601273], the “%Inh” value worked out at 96.4%.

In the case of `Cl.Cl.Nc1nc(-c2ccc3c(N)n[nH]c3c2)cc(N2CCCC(NC(=O)c3ccccc3)C2)n1` (centres unmarked) [GSK2286775], the “%Inh” value is given as 2%.

For `Cc1cc(C(=O)Nc2ccc(Oc3ccc4nc(NC(=O)C5CC5)cn4n3)cc2)nn1-c1ccccc1`, the “%Inh” value is given as 0%.

`Nc1nc(Nc2ccccc2)cc(-c2ccc3c(N)n[nH]c3c2)n1` [GSK2225749]: the “%Inh” value was 15%.

In another experiment the test system is NLK. To be noted: concentration: 1 μM,replicates: in singlicate; n = 1.
Consider `CCn1c(-c2nonc2N)nc2c(C#CC(C)(C)O)nc(OCCN)cc21.Cl.Cl` [GSK902056], for which the “%Inh” value is reported as 0%.

On to `COc1ccc(C[C@@H](CN)NC(=O)c2cc(Br)c(-c3ccnc4[nH]ccc34)s2)cc1.Cl.Cl` [GSK1389063], for which the “%Inh” value is listed as 0%.

On to `Cc1ccc2c(-c3ccncc3)c(-c3ccc(F)cc3)nn2c1.Cl` [GW461484], for which the “%Inh” value is on record as 91.3%.

For the compound `Cl.Cl.NC[C@H](Cc1ccc(C(F)(F)F)cc1)NC(=O)c1cc(Br)c(-c2ccnc3[nH]ccc23)s1` [GSK1487252], the “%Inh” value was found to be 0%.

As for `O=C(NCCCN1CCOC1=O)c1cnc(NCc2cc(Cl)ccc2Cl)nc1NC1CCCC1`, the “%Inh” value came out at 17%.

In the case of `C=CC(=O)Nc1cc2c(Nc3ccc(F)c(Cl)c3)ncnc2cc1OCCCN1CCOCC1` [GW781483], the “%Inh” value is listed as 0%.

`NC(=O)c1cc(-c2ccccc2)cc2c(C3CCNCC3)c[nH]c12` [GSK301362]: the “%Inh” value was 28%.

In the case of `C[C@@H]1CCN(C(=O)CC#N)C[C@@H]1N(C)c1ncnc2[nH]ccc12`, the “%Inh” value is given as 12%.

For the compound `Cc1occc1-c1nc(N)c(OC[C@@H](N)Cc2c[nH]c3ccccc23)cc1-c1cc2c(C)n[nH]c2cn1` [GSK1660450], the “%Inh” value is reported as 17%.

Regarding `C[C@H]1Oc2cc(cnc2N)-c2c(nn(C)c2C#N)CN(C)C(=O)c2ccc(F)cc21`, the “%Inh” value came to 5%.

Consider `CN(C)CC(O)COc1ccc(Nc2nccc(-c3cnn4nc(N5CCOCC5)ccc34)n2)cc1` (centres unmarked) [GW767488], for which the “%Inh” value amounted to 11%.

Consider `CCN(CC)CCCCNc1ncc2cc(-c3c(Cl)cccc3Cl)c(NC(=O)NC(C)(C)C)nc2n1`, for which the “%Inh” value is 81%.

Turning to `Cl.Cl.NC[C@H](CC1CCCCC1)NC(=O)c1cc(Br)c(-c2ccnc3[nH]ccc23)s1` [GSK1581427], the “%Inh” value amounted to 0%.

On to `CN(C)CCOc1ccc(-c2cc(-c3c[nH]nc3-c3ccccn3)ccn2)cc1` [GW835314], for which the “%Inh” value came to 0%.

Consider `CNC(=O)c1ccccc1Sc1ccc2c(/C=C/c3ccccn3)n[nH]c2c1`, for which the “%Inh” value worked out at 100%.

`O=C(NCCNc1ccnc(NCc2ccc(F)cc2)n1)c1cc2ccccc2s1` [GSK1379944]: the “%Inh” value was determined as 88%.

`Cc1cc2cn[nH]c2cc1-c1cccc2c(N)c(C(N)=O)nnc12`: the “%Inh” value is given as 0%.

For `CC(C)N1C(=O)Cc2cc(Nc3ncc(C(F)(F)F)c(NCc4cccc(S(C)(=O)=O)c4)n3)ccc21`, the “%Inh” value came out at 0%.

Consider `Cl.Oc1cc(-c2nc(-c3ccccc3)[nH]c2-c2ccncc2)ccc1Cl` [SB-386023], for which the “%Inh” value is reported as 90%.

As to `CC(C)Nc1cc(-c2ccc3c(N)n[nH]c3c2)nc(N)n1` [GSK2221681], the “%Inh” value is 0%.

`C[C@@H](Oc1cc(-c2cnn(C3CCNCC3)c2)cnc1N)c1c(Cl)ccc(F)c1Cl`: the “%Inh” value was determined as 0%.

Turning to `Cc1n[nH]c2ccc(-c3cc(OC[C@@H](N)Cc4ccccc4)cnc3-c3ccoc3)cc12.O=C(O)C(F)(F)F.O=C(O)C(F)(F)F` [GSK507358], the “%Inh” value is recorded as 3%.

`CCN(CC)CCOc1ccc(Nc2ncc3cc(-c4c(Cl)cccc4Cl)c(=O)n(C)c3n2)cc1` [SB-601273]: the “%Inh” value was 99.3%.

Consider `Cl.Cl.Nc1nc(-c2ccc3c(N)n[nH]c3c2)cc(N2CCCC(NC(=O)c3ccccc3)C2)n1` (centres unmarked) [GSK2286775], for which the “%Inh” value was 13%.

Regarding `Cc1cc(C(=O)Nc2ccc(Oc3ccc4nc(NC(=O)C5CC5)cn4n3)cc2)nn1-c1ccccc1`, the “%Inh” value was 2%.

For the compound `Nc1nc(Nc2ccccc2)cc(-c2ccc3c(N)n[nH]c3c2)n1` [GSK2225749], the “%Inh” value turned out to be 3%.
